# NPC1 promoter act – NPC1 promoter activation; AID 485313; 320,000 tested, 2.4% active; Potency, µM (doses to about 9.22 µM), for the others: at the top dose activation, usual class: activators; Huh7 NPC1 promoter luciferase reporter, 24 h; further: % of control where 0% means no effect; nearly all actives have a fitted effect of over 60% in size
#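 Huh7 cells stably carrying NPC1 promoter–luciferase, plated in Opti-MEM with 10% FBS for 2 h, were exposed to compound in DMSO for 24 h at 37 °C; luciferase reagent was added for 10 min and luminescence read.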
# ELG1 genotoxic – inducers of genotoxicity in HEK293T ELG1-luciferase cells; Potency, µM (highest dose often 46 µM), for the others: at the top dose activity change, positive = activation, usual class: activators; 330,000 tested, 1.3% active; AID 504466; HEK293T ELG1-luciferase reporter, luminescence, 16 h; further: % of control where 0% means no effect; nearly all actives have a fitted effect of over 60% in size
#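 HEK293T cells expressing luciferase-tagged ELG1 were treated with compound or DMSO for 16 hr at 37°C. Luciferase activity was then read after 30 min with ONE-Glo at room temperature; rising signal flags genetic stress.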
# Rab9 prom act – activators of Rab9 promoter | Huh7 Rab9 promoter-luciferase reporter, luminescence, 24 h | Potency, µM (doses to about 9.22 µM), inactives show at the top dose activation, negative = inhibition, most hits filed as activators | 320,000 tested, 2.8% active | AID 485297; further: % of control where 0% means no effect; nearly all actives have a fitted effect of over 60% in size
#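 Huh7 cells stably carrying a Rab9 promoter-luciferase reporter, 1500 cells per well in OP-MEM I with 10% FBS, treated with compound 24 hours at 37C. Luciferase activity read by luminescence after 10 minutes with Amplite reagent.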
# p53 reactivation – mutant p53 re-activation in reporter cells. H1299 p53-A138V BP100-luciferase reporter, luminescence, 24 h. Potency, µM (titrated, usually from 92.2 µM), without a hit: at the top dose activity change, positive = activation, hits mostly activators. 320,000 tested, 0.063% active; further: % of control where 0% means no effect; nearly all actives have a fitted effect of over 45% in size
#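 H1299 (p53-null), stable ts p53-A138V + BP100-Luc; 1000 cells/well, Opti-MEM/10% FBS; cpd 4 pt, 1:5; 24 h, 37 deg C, 5% CO2; detection reagent 10 min RT; luminescence.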
# FLuc modulator – inhibits or activates purified firefly luciferase, miR-21 counter-screen; P08659; purified FLuc, Km substrates, luminescence inhibition; Potency, µM (series often up to 57.5 µM), for the others: at the highest dose activity change, negative = inhibition, usual class: inhibitors; 360,000 tested, 6.9% active;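 further: plate controls were vehicle for no effect and reference inhibitor for full effect; nearly all actives have a fitted effect of over 55% in size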
# Target sequence (P08659 whole entry, looked up): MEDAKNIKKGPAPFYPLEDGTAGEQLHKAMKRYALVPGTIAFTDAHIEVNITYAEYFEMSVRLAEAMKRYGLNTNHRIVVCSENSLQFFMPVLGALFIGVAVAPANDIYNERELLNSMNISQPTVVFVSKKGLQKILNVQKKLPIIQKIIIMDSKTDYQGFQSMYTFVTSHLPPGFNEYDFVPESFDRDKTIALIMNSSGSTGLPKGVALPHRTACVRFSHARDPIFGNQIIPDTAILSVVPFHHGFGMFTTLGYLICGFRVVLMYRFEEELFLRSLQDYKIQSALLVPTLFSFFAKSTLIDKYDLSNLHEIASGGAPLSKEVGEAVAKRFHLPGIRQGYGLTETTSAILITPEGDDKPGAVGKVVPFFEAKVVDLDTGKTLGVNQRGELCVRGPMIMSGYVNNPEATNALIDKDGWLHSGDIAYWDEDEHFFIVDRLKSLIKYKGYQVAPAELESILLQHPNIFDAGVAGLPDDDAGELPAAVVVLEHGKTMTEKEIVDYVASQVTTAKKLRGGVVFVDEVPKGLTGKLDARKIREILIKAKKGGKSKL
#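 Purified P. pyralis luciferase, 10 nM final, with Km-level 10 uM D-luciferin and 10 uM ATP in 50 mM Tris acetate pH 7.5, 10 mM Mg acetate, 0.01% Tween-20, 0.05% BSA; 6-point qHTS titration about 60 µM downward; luminescence read.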
# SMN2 splice up – increases expression of the SMN2 splice variant. HEK293 SMN2-luciferase splicing reporter, luminescence, 30-36 h. Potency, µM (top dose mostly 46.1 µM), without a hit: at the highest dose activity change, positive = activation, hits mostly activators. 210,000 tested, 2.8% active. AID 1458; further: % of control where 0% means no effect; nearly all actives have a fitted effect of over 55% in size
#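 HEK293 cells carry an SMN2 minigene-luciferase reporter in which exon 7 inclusion puts luciferase in frame. Cells were seeded at 2000 cells/well, attached for 10-12 hours, then exposed to compounds for 30-36 hours at 37C before ONE-Glo luminescence.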
# Active calls of the source: *; u = inconclusive; x = no result given; [ ] = dose if it differs, or a comment. This is a sample that favours compounds with a hit; in the whole collection about 7.3% have one here. The call rests on the fitted dose curve; in most records, active means well fitted curve in the direction sought with a large enough effect; inconclusive means small, poorly fitted or top-dose-only effect, or another doubt; inactive means no such curve, though single readings can be large; an effect the other way counts as inactive or inconclusive. Potency means the concentration at half of the fitted maximal effect.
SMILES,NPC1 promoter act,ELG1 genotoxic,Rab9 prom act,p53 reactivation,FLuc modulator,SMN2 splice up
Cc1ccc(OCCCCn2cnc3ccccc32)c(C)c1,2%,4%,-1%,18%,11µM*,-76%
O=C(N/C(=C/c1cccc([N+](=O)[O-])c1)C(=O)N1CCCCCC1)c1ccco1,-3%,5%,7%,2%,-2%,x
COc1ccc(/C=C/C=C2\N=C(SC)SC2=O)cc1,25%,2%,18%,25%,5.4µM*,x
Fc1ccc(/C=N/NC(=S)Nc2cccnc2)cc1,16%,23µM*,27%,-5%,u,1%
COC(=O)CNc1c(-c2ccccn2)nc2ccc(Br)cn12,1.6µM*,1.3µM*,0.89µM*,x,3.4µM*,5µM*
CCC(C)Nc1ncnc2c1cnn2-c1ccc(F)cc1 (stereo not drawn),x,x,x,x,6.7µM*,x
CCc1ccccc1NC(=O)c1ncoc1-c1ccco1,x,x,x,x,-15%,x
O=S(=O)(O)c1cc(O)c2c(O)c(N=Nc3cccc4ccccc34)c(S(=O)(=O)O)cc2c1,x,x,x,x,x,-11%[9.22 µM]
COc1ccc(-c2csc3nc(-c4cccnc4)nc(Cl)c23)cc1OC,-8%,-3%,-4%,-7%,-15%,-105%
Cc1cc(C(=O)COc2cccnc2[N+](=O)[O-])c(C)n1-c1ccccc1F,23%,5%,12%,-8%,6µM*,x
Cc1cc(C(=O)Cn2nc(C(=O)O)c3ccccc3c2=O)c(C)n1CCc1ccc(Cl)cc1,-6%,-17%,2%,0%,-12%,-20%
C(=N\NCc1ccccc1)/c1ccc2ncccc2c1,1.1µM*,2.6µM*,1.6µM*,10%,4.3µM*,x
Nc1nn(-c2ccccc2)c(N)c1N=Nc1ccccc1F,0.56µM*,u,0.45µM*,u,0.95µM*,3.5µM*
O=C(/C=C/c1ccco1)Nc1cccc(C(=O)Nc2ccccc2C(=O)O)c1,-3%,-6%,1%,3%,21µM*,x
CC(=O)Nc1cc(-c2nc3ccccc3o2)ccc1Cl,15%,u,u,x,17µM*,x
Cc1ccc(C(=O)C(NC(=O)c2ccco2)N2CCOCC2)cc1 (stereo not drawn),u,18µM*,u,u,-11%,13µM*
Cc1ccc(NC(=O)c2ccc(Cn3cc(Cl)cn3)o2)c(C)c1,0%,-6%,-4%,-12%,-2%,x
CC(C)c1ccc(OCC(=O)Nc2cccc(C(=O)Nc3ccccc3C(=O)O)c2)cc1,0%,2%,-4%,-12%,21µM*,14%
N/C(=N\OC(=O)c1ccccc1Br)c1cccc([N+](=O)[O-])c1,2.2µM*,5.8µM*,1.3µM*,u,2.4µM*,x
COCCn1c(C)cc(/C=C(\C#N)C(=O)OC(C)C(=O)Nc2ccc(NC(C)=O)cc2)c1C (stereo not drawn),-2%,7%,-6%,6%,0%,x
Cc1ccc(-c2n[nH]c3c2C(c2cccs2)N(c2ccc(Cl)cc2)C3=O)cc1 (stereo not drawn),x,x,x,x,4%,-54%
CCCNC(=O)c1cc(-c2ccc3c(c2)OCO3)on1,0.63µM*,u,0.56µM*,u,3.8µM*,x
COc1ccc(N2CCN(C(=O)COC(=O)CCc3ccccc3)CC2)cc1,-7%,1%,-4%,0%,-1%,x
Cc1ccc(NC(=O)C2CCN(C(=O)NC3CCCCC3)CC2)cc1Cl,-1%,3%,0%,4%,12%,8%
Cc1cncn1CCc1nc2c3ccccc3nc(SCC(=O)Nc3ccccc3F)n2n1,x,x,x,x,1%,x
SMILES,NPC1 promoter act,ELG1 genotoxic,Rab9 prom act,p53 reactivation,FLuc modulator,SMN2 splice up
COc1ccc(C(=O)NCc2nnc(SCC(=O)Nc3ccccc3)n2-c2ccc(F)cc2)cc1,x,x,x,x,-5%,-2%
Cc1ccc(C)c(/C(=N\N=C(N)N)C2CC2)c1,x,x,x,x,x,-2%[9.22 µM]
COC(=O)c1ccc(NC(=S)NNC(=O)c2ccccc2)cc1,5%,-3%,1%,6%,24µM*,x
C=C(C)C(=O)N1CC2(CC(c3cccc(NC(=O)CC)c3)=NO2)C[C@H]1C(N)=O (stereo partly drawn),-5%,3%,-10%,-1%,-1%,x
COc1ccc(S(=O)(=O)N2CCOC2CNC(=O)C(=O)NCC(C)C)cc1OC (stereo not drawn),-1%,-2%,-5%,1%,-12%,x
CCN1CCN(c2cc3c(cc2F)c(=O)c(S(=O)(=O)c2cc(C)cc(C)c2)cn3CC)CC1,x,x,x,x,0%,x
Cc1ccc(C(=O)OCC(=O)c2ccc(Cl)s2)s1,1%,u,21%,u,2.7µM*,x
Cc1cc(=O)c2cc(C(=O)Nc3ccc(C)c(C)c3)ccc2[nH]1,x,x,x,x,4%,x
Cc1ccc(-c2nn(-c3ccccc3)cc2CN(C)C(=O)CCC(=O)O)cc1C,-2%,12%,-3%,0%,19µM*,5%
O=C(CC(=O)c1ccccc1)Nc1ccccc1C(F)(F)F,19%,10%,19%,u,u,x
CN(C)CCNC(=O)c1ccc(-n2c(-c3ccccc3)cc3c2CCCC3)cc1,x,x,x,x,-10%,x
CCOC(=O)c1c(C)[nH]c(CCC(=O)NCCCN2CCN(c3ccccc3F)CC2)c1C,x,x,x,x,1%,x
CCC(=O)N1c2ccccc2CC1C(=O)NCc1ccccc1Cl (stereo not drawn),x,x,x,x,-1%,x
Cc1nn(-c2ccccn2)c2c1-c1nc(N)ncc1CC2,3.5µM*,8%,3.2µM*,u,11µM*,u
Cc1cc2ccccc2n1CCNC(=O)c1cc(C(F)(F)F)cc(C(F)(F)F)c1,x,x,x,x,-6%,5%
CCOC(=O)C1=C(CN2CCN(c3ccccc3)CC2)NC(=O)NC1c1ccc(C)cc1 (stereo not drawn),x,x,x,x,-9%,4%
O=C(NN=C1CCCC1)c1n[nH]c2c1CCC2,13%,u,24%,20%,u,x
Cc1ccc(N2CC(O)=C(c3ccccc3)C2=N)cc1,1%,5%,14%,3%,1%,28%
CC1CCCCC12NC(=O)N(CC(=O)NC(=O)Nc1ccc3c(c1)OCCO3)C2=O (stereo not drawn),2.8µM*,u,3.5µM*,24%,11µM*,13µM*
Cc1nc(N)sc1N=Nc1ccccc1C(F)(F)F,u,u,2.8µM*,u,12µM*,x
CC(=O)Nc1cccc(NC(=O)c2cccc(-c3ccc(O)cc3)c2)c1,6%,0%,10%,-4%,9.5µM*,x
Cc1ccccc1Cn1c(C)c(CNCc2ccccc2)c(C(=O)O)c1C,x,x,x,x,-12%,6%

# Screens deposited in PubChem by National Center for Advancing Translational Sciences (NCATS).
